# Reference: the supplement of paper PMC3334620
# In all, about 33,000 sequences were measured (“E-score (-0.5 to 0.5)”: median about -0.04, highest 2% from about 0.36 on). Many of the other results were omitted from the sample, so the highest values are more common in it than they were.
# Target: T1, Hmlalpha2 (UniProt P0CY09)
# T1 sequence: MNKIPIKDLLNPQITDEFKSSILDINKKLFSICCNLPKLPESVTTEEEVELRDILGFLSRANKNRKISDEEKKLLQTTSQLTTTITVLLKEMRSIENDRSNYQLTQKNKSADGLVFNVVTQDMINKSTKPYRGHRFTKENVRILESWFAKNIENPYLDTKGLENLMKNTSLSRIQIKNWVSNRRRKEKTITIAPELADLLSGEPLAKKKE
# Test: PBM E-score (8-mer binding enrichment) (E-score (-0.5 to 0.5)); higher = stronger / more preferred TF binding
# Details: protein concentration: 200 nM; construct: GST-full length
# Method in brief: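 Yeast transcription factors, full-length or as DNA-binding domains, were expressed with a GST tag using PURExpress in vitro transcription/translation. At about 100-200 nM they were applied to universal all-10-mer Agilent arrays, double-stranded by primer extension on fresh or once-stripped slides. Fluorescent anti-GST detected bound protein, and masliner normalised the scans. E-scores for ungapped eight-base words, pooled with reverse complements, came from the Universal PBM Analysis Suite.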
row,Sequence,PBM E-score
1,CCATGAAC,-0.0422
2,GCCATGCA,0.0965
3,GCGGTGCA,-0.281
4,ATGTAGTG,0.332
5,ACACTACA,0.397
6,CACACAGC,0.201
7,TCATTACA,0.439
8,CAGGGGCG,-0.0915
9,ATACATCC,0.308
10,ACTCCTCC,-0.17
11,CACATGAA,0.237
12,GAGTGTAA,0.295
13,TATGTAGA,0.424
14,AGTCTAGG,-0.15
15,AGATTCTA,0.0504
16,AATACGCT,0.234
17,CGATTACC,-0.0336
18,AGACACGC,0.147
19,CTGTAAGC,-0.0257
20,CAAGAATG,-0.0486
21,GGATAGGA,-0.212
22,AGATTACC,0.0994
23,ATACTGAT,0.126
24,ATATTACA,0.439
25,TTACCCAA,0.02

row,Sequence,PBM E-score
1,CGAGGGTA,-0.233
2,AATTCTTG,0.12
3,CTGTTCTA,0.102
4,ACCTGAGG,-0.266
5,GTTGTGTA,0.448
6,ATGTATTA,0.428
7,ACGATTTA,0.244
8,ACCGTGTC,0.264
9,ACATGGGA,0.33
10,GCTGGGAC,-0.263
11,ACATTACA,0.449
12,AACATAAG,0.391
13,TGCAGCAA,-0.0391
14,CAATGTAA,0.435
15,CCATGATA,-0.142
16,CCTATTCA,-0.319
17,CCACACAG,-0.0322
18,GTATAAGA,0.116
19,ACACGGGG,0.3
20,ATGTTAAG,0.445
21,CATGTTTA,0.437
22,GCTTTGAC,0.074
23,CCGATTAC,0.216
24,CACACGAC,0.223
25,AGAACACA,0.268

row,Sequence,PBM E-score
1,ACCACCGT,-0.0982
2,ATGTTTAG,0.33
3,GAGGTCTA,-0.0189
4,ATTTAACG,0.355
5,ACGTTATA,0.275
6,ACCCTAAA,-0.212
7,CCAACATA,0.314
8,GACCCAGA,-0.168
9,ATTATAGA,0.0519
10,CTTCTGCA,-0.0586
11,TACAAGGA,0.291
12,GGCCACCC,-0.351
13,AACATTGC,0.191
14,CAAGATGA,-0.0169
15,CTCTTCGC,-0.205
16,TGACATAA,0.319
17,ACACCCAT,-0.0488
18,TTACACAA,0.478
19,ACGTAAAT,0.376
20,CATGTCAG,0.314
21,TGATCAAA,-0.137
22,CCTTGTTC,-0.0497
23,CGGAGGGC,-0.293
24,ACACGATA,0.433
25,CAGGGCCG,-0.121

row,Sequence,PBM E-score
1,AAGAACCG,0.117
2,ACATGGTA,0.397
3,AATACAAA,0.363
4,ATATGTTG,0.346
5,CAGATCCA,-0.0975
6,ATGTAGAG,0.376
7,TCTAAGCA,-0.0643
8,ACACTGTA,0.116
9,ATGAGGAA,0.0377
10,CAGCGACG,-0.0401
11,ATTTACAA,0.453
12,CCGTGTCG,0.233
13,CTAAGATC,-0.0578
14,ACCCGACC,-0.145
15,GTTTTACA,0.408
16,GACTCTGA,-0.12
17,GGTTTACA,0.396
18,AATACCCT,-0.0975
19,ACCTAGTC,-0.177
20,CAACCACG,0.111
21,ATGCGTAA,0.375
22,ACACGTAT,0.369
23,CCACGATC,0.172
24,AGGTCCAA,-0.112
25,ACGTGTAA,0.482

row,Sequence,PBM E-score
1,AGGGGTTG,-0.253
2,AGTAGTCA,-0.00856
3,GCGTTATA,0.218
4,AGATGTTC,0.0875
5,GGGTTACA,0.218
6,AAACATCA,0.278
7,ATGTCAAG,0.305
8,ACCACGAC,-0.0364
9,AAGCATGT,0.377
10,ACAGCAGC,0.0712
11,AGATAGAA,-0.166
12,GACACGAC,0.394
13,TAAGCGCA,0.0443
14,ACATGATG,0.348
15,ACCTTGTA,0.402
16,AGCGTGTA,0.472
17,ACATGATC,0.426
18,CCTGTTAA,0.288
19,ATCATGCG,-0.0811
20,AAAATCGT,0.0614
21,ATGTACCC,0.148
22,GCTGAATA,0.0885
23,CATGTCGA,0.386
24,CTTGTAAC,0.36
25,GAAGTCTC,-0.247

row,Sequence,PBM E-score
1,GACACAAC,0.264
2,CATTACAA,0.411
3,AACATCTT,-0.0095
4,ACCACGAG,-0.135
5,AACATGTA,0.484
6,GTACACGA,0.425
7,GGCGTGAA,-0.0431
8,ATTCTACG,0.157
9,GCTACAAA,0.0715
10,ATCAAGTG,-0.0416
11,CATGTTGC,0.334
12,GCACATAA,0.12
13,CCTTGATC,-0.0105
14,GGGCGAAC,-0.178
15,GGTTCTCA,-0.0328
16,AATACTCA,0.18
17,CTAATTAC,0.362
18,CTCACATA,0.0587
19,CCCCCGCG,-0.241
20,CAATTACC,0.0295
21,AGTTGAAA,0.0609
22,TCATGAGA,0.0706
23,GGATGTTA,0.299
24,CTTTACGA,0.185
25,CACATAGG,0.0614

row,Sequence,PBM E-score
1,GTTACTGA,0.171
2,ACTATGTA,0.444
3,ACAACACC,0.182
4,ATACACGC,0.449
5,CACATTGA,0.097
6,TGTAGGAA,0.226
7,AATGTAGT,0.249
8,AGTCGGGA,-0.192
9,ATACATAG,0.415
10,CTGGGAGA,-0.262
11,ATTAACGA,0.317
12,CTTACTCA,-0.0475
13,CCCTTGTA,0.328
14,ATCGCGTG,0.192
15,CTTTTCAC,0.0898
16,CATGTTAG,0.422
17,AAACATGA,0.388
18,TGCCACCA,-0.261
19,TGTAAAAA,0.444
20,CCAACCCG,-0.242
21,ACTATGTG,0.108
22,AAGAAGAT,-0.0289
23,AGCTGCAA,-0.227
24,AACGCAGG,0.0539
